ChEMBL document CHEMBL1157539, “Thousands of chemical starting points for antimalarial lead identification” (Nature, 2010)

system: Plasmodium falciparum; experiment: GSK_TCMDC: Inhibition of Plasmodium falciparum Dd2 in whole red blood cells, using parasite LDH activity as an index of growth. Test compounds present at 2uM; assay type: functional

| Structure (SMILES) | Inhibition [%] |
| --- | --- |
| Nc1c(Cl)cc(C(O)CNCCCCCOCCCc2ccc3ncccc3c2)cc1Cl.O=C(O)/C=C/C(=O)O (stereo not given) | 77 |
| O=C(/C=C/c1ccc(Cl)c(Cl)c1)N1CCC(NCc2ccc3[nH]ccc3c2)CC1 | 1 |
| N#Cc1cncc(-c2nc3c(N4CCC(Cc5ccccc5)CC4)cccc3n2CCNCc2ccccc2)c1.O=C(O)C(F)(F)F | 99 |
| COc1ccc(Cn2cncc2CN(CCC(C)C)C(=O)c2ccc(Cl)nc2Cl)cc1.O=C(O)C(F)(F)F | 61 |
| COc1ccc(CCN(C)CCOc2ccc(NC(=O)c3cccc4c(=O)c5cc(SC)ccc5[nH]c34)cc2)cc1OC | 82 |
| Br.COc1cc(CCCON2C(=N)N=C(N)NC2(C)C)cc(OC)c1OC | 94 |
| CCCOc1ccc2ccccc2c1CNCCCCCCNCc1c(OCCC)ccc2ccccc12.CS(=O)(=O)O | 90 |
| CC1CN(Cc2ccc(-c3ccc(-c4nc5cc(F)ccc5[nH]4)s3)cc2)CC(C)O1.O=C(O)C(F)(F)F (stereo not given) | 89 |
| CN1CCCN(Cc2cccc(-c3cccc(NC(=O)c4cccc(Cl)c4)c3)c2)CC1.O=C(O)C(F)(F)F | 20 |
| CN(CCN1CCC(c2c[nH]c3ccccc23)CC1)c1ccc(-c2nc3cc(Cl)c(Cl)cc3[nH]2)cc1 | 100 |
| CCCCOC(=O)[C@H](CCC)NC(=O)c1ccc(NS(=O)(=O)c2ccc3nc(N)[nH]c(=O)c3c2)cc1 | 3 |
| Cc1cccc2nc(C(=O)Nc3nc(CN4CCC(C)CC4)cs3)cn12 | 80 |
| CCCN(CCC)S(=O)(=O)c1ccc(C(=O)Nc2nc3ccc(-c4cc(=O)[nH]c(Nc5ccccc5Cl)n4)cc3[nH]2)cc1 | 98 |
| Nc1nccc2ccc(-c3ccc4nccn4c3)cc12.O=C(O)C(F)(F)F | 100 |
| Cc1cnc2ccc(NS(=O)(=O)c3sc4ccc(Cl)cc4c3C)cc2c1N1CCNCC1.Cl | 0 |
| CCC(CC)OC(=O)C(C)c1cccc(C(=O)c2ccccc2)c1 (stereo not given) | 0 |
| Cl.c1ccc2c(Nc3ccc(Cc4ccc(Nc5c6ccccc6nc6ccccc56)cc4)cc3)c3ccccc3nc2c1 | 100 |
| CCCc1cc(C)ccc1OCCCON1C(NC(=O)OCC)=NC(NC(=O)OCC)=NC1(C)C | 97 |
| COc1ccc(-c2cccc(NC(=O)c3ccc(Cl)cc3)c2)cc1CNC(C)C.O=C(O)C(F)(F)F | 44 |
| O=C(NCc1cccc(Cl)c1)c1ccc(CNC2CCN(Cc3ccccc3)CC2)cc1.O=C(O)C(F)(F)F | 50 |
| Cc1ccc(CN2CCCN(Cc3cccc(NC(=O)c4cc5ccccc5s4)c3)CC2)cc1C.O=C(O)C(F)(F)F | 33 |
| CS(=O)(=O)Nc1cccc(-c2cnc3[nH]cc(-c4ccc(C(=O)O)c(F)c4)c3c2)c1 | 76 |
| COc1ccccc1C1CCN(CCN2CCC(NC(=O)c3ccc(-c4ccc(C#N)cc4)cc3)CC2)CC1 | 42 |
| O=C(NCc1ccc(F)cc1)c1cnc(N2CCN(c3ccncc3)CC2)c(Cl)c1.O=C(O)C(F)(F)F | 44 |
| O=C(Nc1cccc(F)c1)N(Cc1ccc(-c2ccc(CN3CCNCC3)cc2)cc1)C1CCN(Cc2ccccc2)CC1.O=C(O)C(F)(F)F | 53 |

system: HepG2; experiment: GSK_TCMDC: Percent inhibition of human HepG2 cell line. Test compounds present at 10uM.; assay type: functional

| Structure (SMILES) | Inhibition [%] |
| --- | --- |
| O=C(Nc1ccc(OC2CCN(Cc3ccc(F)cc3)C2)cc1)c1ccco1.O=C(O)C(F)(F)F (stereo not given) | 0 |
| CCCNCc1ccc(-c2ccc(CN(Cc3ccc4c(c3)OCO4)C(=O)[C@H]3CCCO3)cc2)nc1.O=C(O)C(F)(F)F | 18 |
| Cc1cc(-c2cccc(CNCCc3ccc(Cl)cc3)c2)cnc1N.Cl | 19 |
| COc1cccc(NC(=O)COc2ccc(C(=O)Nc3nc4ccccc4[nH]3)cc2)c1 | 19 |
| FC(F)(F)c1ccc2[nH]c(-c3ccc(-c4cccc(CN5CCC(CCN6CCCCC6)CC5)c4)cc3)nc2c1.O=C(O)C(F)(F)F | 100 |
| CCC1(C)N=C(N)N=C(N)N1c1ccccc1.Cl (stereo not given) | 6 |
| COc1ccc(Cl)cc1NC(=O)Nc1ccnc2ccccc12 | 13 |
| O=C(Nc1cccc(-c2ccc(-c3nc4cc(C(F)(F)F)ccc4[nH]3)cc2)c1)c1cccnc1 | 73 |
| CCCCCNc1ccnc2cc(Cl)ccc12 | 12 |
| COc1ccc(Br)cc1/C=C/C(=O)Nc1ccc2c(c1)CCCN(C)C2 | 8 |
| CN1CCCN(c2ccnc3cc4c(cc23)N(C(=O)c2ccc(Cl)c(Cl)c2)CC4)CC1.Cl | 20 |
| COc1cc(/C=C/C(=O)NCC(CCNc2cc(=O)c3ccccc3[nH]2)NCc2cc(Br)cc(Br)c2)cc(OC)c1 (stereo not given) | 0 |
| Cc1cc(Cl)ccc1N(Cc1ccccc1)c1ccnc(Cl)n1 | 16 |
| CC[C@H]1CN(Cc2ccccc2Br)CC[C@H]1CCCc1ccnc2ccc(O)cc12 | 12 |
| CN1CCC(C(=O)N(Cc2ccc(-c3ccc(CNCCc4ccc(S(C)(=O)=O)cc4)cn3)cc2)Cc2cccc(F)c2)CC1.O=C(O)C(F)(F)F | 10 |
| Nc1c(Cl)cc(C(O)CNCCCCCOCCCc2ccc3ncccc3c2)cc1Cl.O=C(O)/C=C/C(=O)O (stereo not given) | 24 |
| O=C(/C=C/c1ccc(Cl)c(Cl)c1)N1CCC(NCc2ccc3[nH]ccc3c2)CC1 | 44 |
| N#Cc1cncc(-c2nc3c(N4CCC(Cc5ccccc5)CC4)cccc3n2CCNCc2ccccc2)c1.O=C(O)C(F)(F)F | 2 |
| COc1ccc(Cn2cncc2CN(CCC(C)C)C(=O)c2ccc(Cl)nc2Cl)cc1.O=C(O)C(F)(F)F | 19 |
| COc1ccc(CCN(C)CCOc2ccc(NC(=O)c3cccc4c(=O)c5cc(SC)ccc5[nH]c34)cc2)cc1OC | 52 |

| Structure (SMILES) | Inhibition [%] |
| --- | --- |
| Br.COc1cc(CCCON2C(=N)N=C(N)NC2(C)C)cc(OC)c1OC | 68 |
| CCCOc1ccc2ccccc2c1CNCCCCCCNCc1c(OCCC)ccc2ccccc12.CS(=O)(=O)O | 100 |
| CC1CN(Cc2ccc(-c3ccc(-c4nc5cc(F)ccc5[nH]4)s3)cc2)CC(C)O1.O=C(O)C(F)(F)F (stereo not given) | 35 |
| CN1CCCN(Cc2cccc(-c3cccc(NC(=O)c4cccc(Cl)c4)c3)c2)CC1.O=C(O)C(F)(F)F | 17 |
| CN(CCN1CCC(c2c[nH]c3ccccc23)CC1)c1ccc(-c2nc3cc(Cl)c(Cl)cc3[nH]2)cc1 | 22 |
| CCCCOC(=O)[C@H](CCC)NC(=O)c1ccc(NS(=O)(=O)c2ccc3nc(N)[nH]c(=O)c3c2)cc1 | 66 |
| Cc1cccc2nc(C(=O)Nc3nc(CN4CCC(C)CC4)cs3)cn12 | 0 |
| CCCN(CCC)S(=O)(=O)c1ccc(C(=O)Nc2nc3ccc(-c4cc(=O)[nH]c(Nc5ccccc5Cl)n4)cc3[nH]2)cc1 | 1 |
| Nc1nccc2ccc(-c3ccc4nccn4c3)cc12.O=C(O)C(F)(F)F | 15 |
| Cc1cnc2ccc(NS(=O)(=O)c3sc4ccc(Cl)cc4c3C)cc2c1N1CCNCC1.Cl | 0 |
| CCC(CC)OC(=O)C(C)c1cccc(C(=O)c2ccccc2)c1 (stereo not given) | 0 |
| Cl.c1ccc2c(Nc3ccc(Cc4ccc(Nc5c6ccccc6nc6ccccc56)cc4)cc3)c3ccccc3nc2c1 | 93 |
| CCCc1cc(C)ccc1OCCCON1C(NC(=O)OCC)=NC(NC(=O)OCC)=NC1(C)C | 62 |
| COc1ccc(-c2cccc(NC(=O)c3ccc(Cl)cc3)c2)cc1CNC(C)C.O=C(O)C(F)(F)F | 53 |
| O=C(NCc1cccc(Cl)c1)c1ccc(CNC2CCN(Cc3ccccc3)CC2)cc1.O=C(O)C(F)(F)F | 13 |
| Cc1ccc(CN2CCCN(Cc3cccc(NC(=O)c4cc5ccccc5s4)c3)CC2)cc1C.O=C(O)C(F)(F)F | 44 |
| CS(=O)(=O)Nc1cccc(-c2cnc3[nH]cc(-c4ccc(C(=O)O)c(F)c4)c3c2)c1 | 27 |
| COc1ccccc1C1CCN(CCN2CCC(NC(=O)c3ccc(-c4ccc(C#N)cc4)cc3)CC2)CC1 | 31 |
| O=C(NCc1ccc(F)cc1)c1cnc(N2CCN(c3ccncc3)CC2)c(Cl)c1.O=C(O)C(F)(F)F | 30 |
| O=C(Nc1cccc(F)c1)N(Cc1ccc(-c2ccc(CN3CCNCC3)cc2)cc1)C1CCN(Cc2ccccc2)CC1.O=C(O)C(F)(F)F | 18 |
